Where “and” joins values, the source holds several entries; their conditions need not be identical. Equal values may be shown once. Among all 370,000 compounds or so, about 1,600 (0.43%) were called active. Rule as the data show it: active = inhibition above about 24%; inactive = the rest. The full list was thinned out, with actives kept by preference.
molecular target: Major prion protein (Homo sapiens) (UniProt P04156); assay: inhibitors of human cell surface prion protein PrPC, primary screen, cell-based, TR-FRET (AID 720596); conditions: TR-FRET read-out, at 13.8 µM, active compounds read high; also: 0% = median of the test wells and 100% = reference compound wells

| SMILES | inhibition |
| --- | --- |
| CCN(CC(=O)NCc1ccc(Cl)cc1)C(=O)CSc1ccccc1 | 9.76% (inactive) |
| O=C(COC(=O)c1cnccn1)Nc1ccc(Cl)cc1C(F)(F)F | 5.86% (inactive) |
| CCOC(=O)C1(Cc2ccc(Cl)cc2)CCN(C(C)CCn2cccn2)CC1 (centres undefined) | -7.01% (inactive) |
| O=S(=O)(c1ccc(SCc2ccccc2)nc1)N1CCCCCC1 | -0.79% (inactive) |
| CC(=O)N1c2ccc(S(=O)(=O)N3CCCC(C(=O)Nc4cccc(F)c4)C3)cc2CC1C (centres undefined) | 51.1% (active) |
| COc1ccc2c(CC(=O)OCC(=O)Nc3ccccc3[N+](=O)[O-])coc2c1 | -12.7% (inactive) |
| O=C(c1ccc(F)cc1)c1cn(Cc2ccc(F)cc2)c2cc3c(cc2c1=O)OCCO3 | 34.4% (active) |
| O=C(COc1ccc2ccc(=O)oc2c1)NCC(O)c1ccccc1 (centres undefined) | -8.2% (inactive) |
| Cc1cccc(CC(=O)N2CCN=C2SCc2ccc([N+](=O)[O-])cc2)c1 | -5.21% (inactive) |
| COc1cc2[nH]c(=S)n(Cc3ccc(C)o3)c(=O)c2cc1OC | -2% (inactive) |
| CCc1c(C)nc2cc(C)[nH]n2c1=O | 1.02% (inactive) |
| CC(C)N(Cc1nc(-c2ccc3c(c2)OCO3)no1)CC1CCC(=O)N1 (centres undefined) | 7.11% (inactive) |
| O/N=C(\C[n+]1ccccc1)c1ccc(Br)cc1 | 6.16% (inactive) |
| C[C@H]1CN([C@@H](C)CO)C(=O)CCCn2cc(nn2)CO[C@@H]1CN(C)S(=O)(=O)c1cccs1 | 6.24% (inactive) |
| CSc1ncccc1C(=O)NCc1ccccc1Cl | -4.63% (inactive) |
| O=C(/C=C/c1ccc([N+](=O)[O-])o1)NNC(=O)c1ccc(F)cc1 | 64.7% (active) |
| Cc1c(Br)c([N+](=O)[O-])nn1C(C)C(=O)Nc1nccs1 (centres undefined) | -4.47% (inactive) |
| CN(O)C(=S)c1ccccc1 | 36.8% (active) |
| OCCCNc1nccc(-c2cc(Nc3cccc(Cl)c3)ncn2)n1 | 29.2% (active) |
| CC1CC(=O)Nc2ccccc2N1C(=O)COc1ccc2cc(Br)ccc2c1 (centres undefined) | -0.09% (inactive) |
| CCCCNC(=O)c1onc(CSc2cccc(OC)c2)c1C(=O)O | 0.43% (inactive) |
| CN(C(=O)COC(=O)CCCc1c[nH]c2ccccc12)c1c(N)n(Cc2ccccc2)c(=O)[nH]c1=O | 7.89% (inactive) |
| O=C(Nc1ccccc1Cl)/C(Cl)=C(\Cl)S(=O)c1ccccc1 (centres undefined) | 93.7% (active) |
| COC(=O)c1c(-c2cccs2)csc1NC(=O)CSc1ncnc2sc(C)c(C)c12 | -2.84% (inactive) |

| SMILES | inhibition |
| --- | --- |
| O=C(N/C(=C\c1ccc(F)cc1)C(=O)N1CCCCCC1)c1ccccc1 | -7.9% (inactive) |
| Cc1sc(NC(=O)C2C3CCC(O3)C2C(=O)O)c(C(=O)OC(C)C)c1-c1ccc(Cl)cc1 (centres undefined) | 7.78% (inactive) |
| Cc1ccc(CC(=O)Nc2ccc(S(=O)(=O)N3CCOCC3)cc2)cc1C | 10.2% (inactive) |
| COc1cc(C)c(C(C)C)cc1S(=O)(=O)n1ccnc1 | -1.35% (inactive) |
| COc1ccc(Cn2cc(COC(=O)N(C)Cc3ccccc3)nn2)cc1 | 6.15% (inactive) |
| Cc1nnc(NC(=O)CSc2nc(C3CCCCC3)nc3ccccc23)s1 | 2.15% (inactive) |
| CCC(C)NC(=O)N[C@@H](CCSC)C(=O)O (some centres undefined) | -4.34% (inactive) |
| Nc1[nH]c(C(=O)c2ccc(Br)cc2)c(-c2ccc3c(c2)OCO3)c1C(=O)NCCc1c[nH]c2ccccc12 | -5.16% (inactive) |
| CCCCC(=O)NC(c1ccc(OC)c(OC)c1)c1ccc2cccnc2c1O (centres undefined) | 28.6% (active) |
| CC(=O)N1CCCc2cc(S(=O)(=O)N3CCCC(C(=O)NCc4ccc(Cl)cc4)C3)ccc21 (centres undefined) | 29.3% (active) |
| COc1ccc(CCN2C(=O)C3CC=C(C)CC3C2=O)cc1OC (centres undefined) | -3.31% (inactive) |
| O=C(CCS(=O)(=O)c1ccccc1)Nc1ccc(Cl)c(Cl)c1 | 4.48% (inactive) |
| COc1ccc(S(=O)(=O)N2CCOCC2)cc1NC(=O)CSc1ncnc2ccccc12 | 47.3% (active) |
| COc1ccc(S(=O)(=O)N2CCCC(C(=O)N3CCN(C)CC3)C2)cc1C (centres undefined) | 2.94% (inactive) |
| O=C(N/N=C/c1c(O)n(C2CC2)c(=S)[nH]c1=O)c1ccccc1 | -3.29% (inactive) |
| O=C(O)c1ccc(F)c(S(=O)(=O)Nc2ccccc2)c1 | -4.14% (inactive) |
| O=C(Nc1ccccc1)N1CCN(Cc2nc3ccccc3c(=O)[nH]2)CC1 | -8.21% (inactive) |
| COc1cc(C)c(Cl)cc1S(=O)(=O)n1ccnc1 | -3.46% (inactive) |
| Fc1ccc(COc2ccc(-c3nnco3)cc2)cc1 | 1.45% (inactive) |
| O=C(/C=C/c1cnc2ccccc2n1)NC1CCCCCC1 | -28.9% (inactive) |
| O=C(Nc1nc2ccc(Cl)cc2s1)c1cc(-c2ccc(Cl)cc2)nc2ccccc12 | 6.81% (inactive) |
| COc1ccc(OC)c(-n2c(=S)[nH]c3cc(C(=O)N4CCCCC4)ccc3c2=O)c1 | 2.99% (inactive) |
| CN(C)S(=O)(=O)c1ccc(NC(=O)COC(=O)c2n[nH]c3ccccc23)cc1 | 0.47% (inactive) |
| O=C(OCCN1C(=O)c2ccccc2C1=O)Oc1ccccc1 | -3.25% (inactive) |

| SMILES | inhibition |
| --- | --- |
| CCN1CCN(C(=O)C2CCCN(S(=O)(=O)c3ccc(OC)c(OC)c3)C2)CC1 (centres undefined) | -1.58% (inactive) |
| CC(=O)N1c2ccc(S(=O)(=O)N3CCCC(C(=O)Nc4ccc(C)cc4C)C3)cc2CC1C (centres undefined) | 6.63% (inactive) |
| Cc1ccc(Sc2ccc(NC(=O)c3ccc(F)cc3)cc2C#N)cc1 | -3.85% (inactive) |
| Cc1ccc(CN2CCCOCCS2(=O)=O)cc1 | 2.42% (inactive) |
| COc1cccc(Cn2cc(COC(=O)Nc3ccc(F)cc3)nn2)c1 | 6.34% (inactive) |
| Cc1cccc(C(=O)Nc2c(-c3ccc(F)cc3)nc3ncccn23)c1 | 0.67% (inactive) |
| Cc1cccc(NC(=O)c2nc(S(=O)(=O)Cc3ccccc3)ncc2Cl)c1 | 70.4% (active) |
| Nc1nc(NC(=O)/C=C/c2ccc(F)cc2)nn1-c1ccccc1 | -4.74% (inactive) |
| O=c1[nH]c(=O)n(Cc2ccco2)c2c1C(C(F)(F)F)(C(F)(F)F)N=C(c1ccco1)N2 | -1.08% (inactive) |
| O=C(CNC(=O)c1ccccc1)OC(C(=O)Nc1cc([N+](=O)[O-])ccc1F)c1ccccc1 (centres undefined) | 9.58% (inactive) |
| C#CCSc1nnc(-c2sc3ccccc3c2Cl)o1 | 3.9% (inactive) |
| O=C(c1ccc(-c2ccccc2)cc1)C1CCCN(C(=O)c2cncs2)C1 (centres undefined) | 6.46% (inactive) |
| CCc1c(C)[nH]c(=S)c(C#N)c1C | 10% (inactive) |
| CC1(C)Cc2ccccc2-c2[nH]c(=S)[nH]c(=O)c21 | 78.3% (active) |
| Cc1ccc(NC(=O)C(=O)NCC2CCN(C(=O)c3cccc([N+](=O)[O-])c3)CC2)cc1 | -5.67% (inactive) |
| CCN(CC)c1ccc(C(=O)NNC(=O)CCc2nc3ccccc3c(=O)[nH]2)cc1 | 1.99% (inactive) |
| CC/C(=N\O)C(C)(C)/[N+]([O-])=C/c1ccc(Br)cc1 | 10.7% (inactive) |
| CCCCCCCCn1c2c(c(=N)c3c1CCC3)CCCC2 | 34.1% (active) |
| Cc1c(S(=O)(=O)N2CC(C)CC(C)C2)c(=O)n(C)c(=O)n1C (centres undefined) | 5.95% (inactive) |
| Cc1ccc(Cn2cc(C(=O)NN)c(=O)c3ccc(F)cc32)cc1 | -1.23% (inactive) |
| O=C(O)C#Cc1cccc2ccccc12 | 17.9% (inactive) |
| CCN(CC)N=Nc1cccc(NC(C)=O)c1 | -7.3% (inactive) |
| c1ccc(CCC2=NCCn3cccc32)cc1 | -4.1% (inactive) and -18.3% (inactive) |
| CCOc1ccc(Oc2c(Cl)cnn(-c3ccc(C)cc3)c2=O)cc1 | -10.9% (inactive) |

| SMILES | inhibition |
| --- | --- |
| CC(C)n1c(=S)[nH]c2cc(C(F)(F)F)ccc21 | -2.04% (inactive) |
| COCC1CCN(C(=O)C2CCC(=O)N(Cc3cccc(C(F)(F)F)c3)C2)CC1 (centres undefined) | 9.85% (inactive) |
| CC(=O)N1c2ccc(S(=O)(=O)N3CCC(C(=O)NC4CCCCC4C)CC3)cc2CC1C (centres undefined) | 6.59% (inactive) |
| O=C(Nc1nnc([C@H]2C[C@H](O)[C@@H](CO)O2)s1)c1cccc(Cl)c1 | -5.24% (inactive) |
| CCc1ccc(Oc2coc3cc(OC(=O)c4cc5ccccc5oc4=O)ccc3c2=O)cc1 | -6.51% (inactive) |
| CC1=CCC2C(=O)N(c3cccc(C(=O)NC(C)c4ccccc4)c3)C(=O)C2C1 (centres undefined) | -1.98% (inactive) |
| CC1(C)CC(=O)C(C=NCc2cccnc2)=C(O)C1 | 6.76% (inactive) |
| COc1ccc(C(=O)N2CCCCC2c2cc(C(=O)Nc3ccc(F)c(Cl)c3)no2)cc1 (centres undefined) | -1.86% (inactive) |
| COc1ccc(C)cc1NC(=O)CSc1nnc2ccc(-c3ccccn3)nn12 | -1.48% (inactive) |
| CCCCN(CC)C(=O)C1CCCN(S(=O)(=O)c2cccc3nsnc23)C1 (centres undefined) | -27.1% (inactive) |
| CN(C(=O)CSc1nc(C2CC2)nc2ccccc12)c1nc(-c2ccccc2)cs1 | -2.06% (inactive) |
| O=S(=O)(c1ccccc1)N(Cc1cccc(F)c1)c1ccccc1 | 7.38% (inactive) |
| Cc1cccc(CS(=O)(=O)c2ncc(Cl)c(C(=O)Nc3ccc(F)cc3)n2)c1 | 54.3% (active) |
| CSc1ncc(C(=O)Nc2ccc(C)cc2C)c(C)n1 | -0.45% (inactive) |
| Cc1cccc(NC(=O)c2cc3c(C)nn(-c4ccccc4)c3s2)c1 | -2.71% (inactive) |
| Oc1c(Cl)cc(Cl)c(Cl)c1Cc1c(O)c(Cl)cc(Cl)c1Cl | 28.9% (active) |
| Cc1ccc(C)c(NC(=O)C2CC(=O)N(C(C)C)C2)c1 (centres undefined) | 1.81% (inactive) |
| O=C(/C=C/c1cccc([N+](=O)[O-])c1)OCC(=O)N1CCOCC1 | -2.76% (inactive) |
| COc1ccc(C)cc1NC(=O)CNCc1cccs1 | 0.34% (inactive) |
| NC(=O)C1CCN(Cc2nc3c(Br)cc(Br)cc3c(=O)[nH]2)CC1 | 28.2% (active) |
| COc1cc(F)ccc1-c1cc(C(=O)NCC2CCCCC2)[nH]n1 | 9.68% (inactive) |
| CCC(=O)N1c2ccccc2NC2=C(C(=O)CCC2)C1c1ccco1 (centres undefined) | -1.24% (inactive) |
